Laboratory results published in PubChem BioAssay.

Test: MRP1 drug-resistance reversers in H69AR cells – cell-based, doxorubicin co-treatment, pilot screen (AID 601)
Settings: H69AR cells + 2 uM doxorubicin, CellTiter-Glo, 72 h; measured here: viability with 2 uM doxorubicin; at 10 µM; stronger effect = lower value

Compound	viability
CS(=O)(=O)N(CC(=O)NC1CC1)c1cccc(F)c1	84.1%
O=C(CCCNS(=O)(=O)c1ccccc1)NCc1ccco1	92.7%
CCOC(=O)CSC1=Nc2ccccc2C2=NC(CC(=O)NCc3cccs3)C(=O)N12 (stereo not given)	86%
Cc1ccc(-c2nnn(CC(=O)N(CC(=O)NCC3CCCO3)c3ccccc3)n2)o1 (stereo not given)	88.4%
O=C(c1ccncc1)N1CCN(C(=O)c2cccs2)CC1	89.1%
CC(=O)CC(=O)Nc1ccccc1NC(C)=O	93.2%
O=C(O)C1CC=CCC1C(=O)Nc1cccc(C(=O)N2CCCCC2)c1 (stereo not given)	84.2%
C#CCN1C(=O)C(O)(CC(=O)c2cc(OC)ccc2OC)c2ccccc21 (stereo not given)	55.5%
Cn1c(COc2ccccc2)nnc1SCC(=O)Nc1ccc(N2CCOCC2)c(Cl)c1	82.8%
Nn1cnnc1SCC(=O)Nc1ccc2c(c1)OCCO2	98.2%
N#Cc1nc(COc2ccccc2)oc1NCCN1CCOCC1	95%
CSc1nnc(-c2cnccn2)n1C	89.7%
Cc1ccc(OCc2nnc(SCC(=O)N3CCOCC3)n2C)cc1	88.5%
Cc1[nH]nc2c1C1(CCN(C(=O)c3ccccc3)CC1)C(C#N)=C(N)O2	95.7%
COc1ccc(S(=O)(=O)NC(CC(=O)NCc2ccco2)c2ccco2)cc1 (stereo not given)	81.3%
COc1ccc(C(=O)N2CCOCC2)cc1Br	95%
Cn1c(=O)c2ccccc2n(Cc2ccccc2F)c1=O	90.8%
CN(C)C(=O)C12CCC(C)(c3nc4ccccc4nc31)C2(C)C (stereo not given)	85.8%
CC1(C)NC(=O)N(CCOc2cccc(Cl)c2Cl)C1=O	87.5%
Cc1nn(Cc2ccccc2)c(C)c1NC(=O)CCC(=O)O	97.7%

Same assay, conditions: H69AR cells, CellTiter-Glo, 72 h; compound alone cytotoxicity; at 10 µM

Compound	viability
COc1ccc(OC)c(CNC(=O)CCN2C(=O)COc3ccccc32)c1	91.8%
Cc1ccc(C(=O)CSc2nnc(CNc3ccc(C)cc3C)o2)cc1	81.2%
CCn1c(SCc2cccc(C(F)(F)F)c2)nnc1-c1ccco1	90.1%
O=C(CC1CCCCC1)NCc1ccccn1	95.8%
c1ccc(-c2nn3nnnc3c3ccccc23)cc1	90.8%
CN=C(Nc1ccc2c(c1)OCO2)SC1CC(=O)N(c2ccccc2)C1=O (stereo not given)	82.3%
O=C1c2ccccc2C(=O)N1CCCCN1CCN(CCCCN2C(=O)c3ccccc3C2=O)CC1	97.5%
Cc1cccc(-n2ncc(C#N)c2N)c1	104%
Cc1cc(NC(=O)COc2ncnc3sc(C)c(C)c23)no1	89.8%
O=C(CN1C(=O)CCS(=O)(=O)c2ccccc21)NCc1ccc(F)cc1	98.4%
C=CCSc1n[nH]c(-c2ccc(OC)cc2)n1	90.3%
COc1ccc(N2CCN(C(=O)CN3C(=O)C4CC=CCC4C3=O)CC2)cc1 (stereo not given)	94.6%
CSC1CCCCC1(O)CSc1nc2c(cc1C#N)CCCC2 (stereo not given)	92.6%
O=C(CCCCn1c(=O)[nH]c2ccsc2c1=O)NCc1cccnc1	99.1%
CCc1nnc(NC(=O)OCc2ccccc2)s1	102%
O=C(CP(=O)(c1ccccc1)c1ccccc1)N1CCCCC1	106%
Cc1nc(NC2=NCN(CCc3ccccc3)CN2)nc2c(C)cccc12	78%
O=C(c1ccc(CNS(=O)(=O)c2cccc(C(F)(F)F)c2)cc1)N1CCOCC1	92.9%
CCNc1oc(COc2ccccc2F)nc1C#N	100%
CC1CC(C)CN(CCCNC(=O)c2ccc3c(c2)NC(=O)C(N2CCCCC2)S3)C1 (stereo not given)	87.8%

Compound	viability
CS(=O)(=O)N(CC(=O)NC1CC1)c1cccc(F)c1	90%
O=C(CCCNS(=O)(=O)c1ccccc1)NCc1ccco1	99.3%
CCOC(=O)CSC1=Nc2ccccc2C2=NC(CC(=O)NCc3cccs3)C(=O)N12 (stereo not given)	91.7%
Cc1ccc(-c2nnn(CC(=O)N(CC(=O)NCC3CCCO3)c3ccccc3)n2)o1 (stereo not given)	90.9%
O=C(c1ccncc1)N1CCN(C(=O)c2cccs2)CC1	94.6%
CC(=O)CC(=O)Nc1ccccc1NC(C)=O	101%
O=C(O)C1CC=CCC1C(=O)Nc1cccc(C(=O)N2CCCCC2)c1 (stereo not given)	91.9%
C#CCN1C(=O)C(O)(CC(=O)c2cc(OC)ccc2OC)c2ccccc21 (stereo not given)	38.7%
Cn1c(COc2ccccc2)nnc1SCC(=O)Nc1ccc(N2CCOCC2)c(Cl)c1	94.4%
Nn1cnnc1SCC(=O)Nc1ccc2c(c1)OCCO2	97.1%
N#Cc1nc(COc2ccccc2)oc1NCCN1CCOCC1	107%
CSc1nnc(-c2cnccn2)n1C	90.7%
Cc1ccc(OCc2nnc(SCC(=O)N3CCOCC3)n2C)cc1	106%
Cc1[nH]nc2c1C1(CCN(C(=O)c3ccccc3)CC1)C(C#N)=C(N)O2	98.7%
COc1ccc(S(=O)(=O)NC(CC(=O)NCc2ccco2)c2ccco2)cc1 (stereo not given)	103%
COc1ccc(C(=O)N2CCOCC2)cc1Br	101%
Cn1c(=O)c2ccccc2n(Cc2ccccc2F)c1=O	85.2%
CN(C)C(=O)C12CCC(C)(c3nc4ccccc4nc31)C2(C)C (stereo not given)	88.8%
CC1(C)NC(=O)N(CCOc2cccc(Cl)c2Cl)C1=O	102%
Cc1nn(Cc2ccccc2)c(C)c1NC(=O)CCC(=O)O	89.4%
